# Results published in PubChem BioAssay (Tox21).
# Several values for one entry are separate records, joined by “and”; a condition that tells them apart may be missing. Equal values may be shown once. Inconclusive results are not listed. Where a call stands in place of a potency, no number is given. Where a structure was tested more than once in an assay, its records may differ in their call. Activity calls are given as the source filed them. Unless noted, the call rests on the fitted dose curve; in most records, active means well fitted curve in the direction sought with a large enough effect in the repeat runs; inconclusive means weak or mixed curves; inactive means no such curve, though single readings can be large; an effect the other way counts as inactive or inconclusive.
# Legend:
# [1] = target: Aryl hydrocarbon receptor (Homo sapiens) (UniProt P35869); assay: qHTS assay to identify small molecule that activate the aryl hydrocarbon receptor (AhR) signaling pathway (AID 743085); further: nearly all actives have a fitted effect of over 15% in size; further: potency means the concentration at half of the fitted maximal effect;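 on activation: HG2L7.5c1 human HepG2 liver cells with stably integrated DRE-driven firefly reporter; series mostly up to about 70 µM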
# Sequence of Aryl hydrocarbon receptor (Homo sapiens) (P35869 whole entry, looked up): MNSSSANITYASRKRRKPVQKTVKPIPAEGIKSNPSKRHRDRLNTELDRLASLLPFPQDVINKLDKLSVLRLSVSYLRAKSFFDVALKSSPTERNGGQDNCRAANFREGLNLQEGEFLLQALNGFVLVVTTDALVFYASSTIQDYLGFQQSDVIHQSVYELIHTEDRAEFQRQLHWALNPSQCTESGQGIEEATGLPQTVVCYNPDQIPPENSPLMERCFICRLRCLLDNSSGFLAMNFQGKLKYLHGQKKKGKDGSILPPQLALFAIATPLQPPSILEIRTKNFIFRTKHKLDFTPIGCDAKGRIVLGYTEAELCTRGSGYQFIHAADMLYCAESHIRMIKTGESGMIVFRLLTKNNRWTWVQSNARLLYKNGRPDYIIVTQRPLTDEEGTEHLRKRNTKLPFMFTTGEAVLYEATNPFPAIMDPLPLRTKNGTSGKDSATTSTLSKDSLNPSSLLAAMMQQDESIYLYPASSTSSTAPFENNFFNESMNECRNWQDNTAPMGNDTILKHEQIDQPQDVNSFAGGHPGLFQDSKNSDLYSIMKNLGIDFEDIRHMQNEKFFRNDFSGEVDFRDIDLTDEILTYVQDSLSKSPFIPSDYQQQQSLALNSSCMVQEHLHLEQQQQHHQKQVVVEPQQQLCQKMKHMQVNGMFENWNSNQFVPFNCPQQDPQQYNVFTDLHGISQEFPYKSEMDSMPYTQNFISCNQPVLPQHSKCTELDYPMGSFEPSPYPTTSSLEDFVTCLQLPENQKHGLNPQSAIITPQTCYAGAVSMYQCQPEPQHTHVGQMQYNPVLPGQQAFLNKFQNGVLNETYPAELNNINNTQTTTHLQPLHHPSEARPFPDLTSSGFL
# How it was run: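 24 h compound exposure, 37C, HepG2-derived HG2L7.5c1 cells with DRE-responsive luciferase. Readouts: fluorescence viability, then luminescence at room temperature after 30 min.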
# [2] = qHTS assay to identify small molecule that activate the aryl hydrocarbon receptor (AhR) signaling pathway - cell viability counter screen (AID 743086); further: nearly all actives have a fitted effect of over 45% in size; further: potency means the concentration at half of the fitted maximal effect
# How it was run: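 HepG2-AhR-luc (HG2L7.5c1) cells, 4000/well, were preincubated 5 h at 37C, exposed to compound in qHTS format for 24 hr at 37C, then given CellTiter-Fluor for 30 min; viability was read as fluorescence in the reporter wells.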
# [3] = target: Peroxisome proliferator-activated receptor gamma (Homo sapiens) (UniProt P37231); assay: qHTS assay to identify small molecule agonists of the peroxisome proliferator-activated receptor gamma (PPARg) signaling pathway (AID 743094; active means well fitted activation curve with a large enough effect in the signal ratio in the repeat runs, not every such curve was filed as active; the % refers to the signal ratio; further: potency means the concentration at half of the fitted maximal effect)
# Sequence of Peroxisome proliferator-activated receptor gamma (Homo sapiens) (P37231 whole entry, looked up): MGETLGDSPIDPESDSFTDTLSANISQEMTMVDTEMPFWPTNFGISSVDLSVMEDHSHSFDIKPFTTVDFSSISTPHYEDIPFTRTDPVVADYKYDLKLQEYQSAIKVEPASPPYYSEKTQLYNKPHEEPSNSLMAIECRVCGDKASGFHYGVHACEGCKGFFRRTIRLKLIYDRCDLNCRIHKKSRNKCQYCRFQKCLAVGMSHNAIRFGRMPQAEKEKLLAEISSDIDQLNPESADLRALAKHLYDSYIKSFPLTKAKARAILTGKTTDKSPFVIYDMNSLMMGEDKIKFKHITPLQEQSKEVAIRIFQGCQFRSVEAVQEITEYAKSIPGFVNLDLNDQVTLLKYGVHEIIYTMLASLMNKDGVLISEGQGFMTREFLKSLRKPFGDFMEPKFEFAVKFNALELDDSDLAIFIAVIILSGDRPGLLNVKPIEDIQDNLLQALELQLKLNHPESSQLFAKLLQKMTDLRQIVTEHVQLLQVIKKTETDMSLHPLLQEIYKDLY
# How it was run: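 GeneBLAzer PPARg UAS-bla HEK293H cells were plated, rested 5 h, then exposed to compounds for 17 h at 37C. Beta-lactamase activity was read by LiveBLAzer B/G FRET substrate fluorescence after 1 h at room temperature.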
# [4] = target: Peroxisome proliferator-activated receptor gamma (Homo sapiens) (UniProt P37231); assay: qHTS assay to identify small molecule antagonists of the peroxisome proliferator-activated receptor gamma (PPARg) signaling pathway (AID 743191; calls by dose curve; further: series mostly up to about 63 µM; nearly all actives have a fitted effect of over 30% in size)
# How it was run: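 GeneBLAzer PPARg UAS-bla HEK293H cells carrying a UAS-driven beta-lactamase reporter were plated at 3000 cells/well, preincubated 5 h at 37C, then given compound for 17 h at 37C; LiveBLAzer B/G FRET substrate was read after 1 h at room temperature.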
# [5] = qHTS assay to identify small molecule antagonists of the peroxisome proliferator-activated receptor gamma (PPARg) signaling pathway - cell viability counter screen (AID 743194); further: nearly all actives have a fitted effect of over 55% in size; further: potency means the concentration at half of the fitted maximal effect
# How it was run: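 PPARg-UAS-bla HEK293H cells were plated, rested 5 h at 37 C, then treated with compounds plus rosiglitazone (50 nM final) for 17 h at 37 C; viability was then read by CellTiter-Glo luminescence after 30 min at room temperature.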
# [6] = qHTS assay for small molecule agonists of the antioxidant response element (ARE) signaling pathway (AID 743202; active means well fitted activation curve with a large enough effect in the signal ratio in the repeat runs, not every such curve was filed as active; the % refers to the signal ratio)
# How it was run: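 Compounds delivered in DMSO to ARE-bla HepG2 cells (2,000 cells/well, pre-incubated 5 h) and left 16 h at 37 C. LiveBLAzer B/G FRET substrate then added for 2 h at RT before fluorescence reading.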
# [7] = qHTS assay for small molecule agonists of the antioxidant response element (ARE) signaling pathway - cell viability counter screen (AID 743203; calls by dose curve; further: nearly all actives have a fitted effect of over 55% in size; further: potency means the concentration at half of the fitted maximal effect)
# How it was run: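 ARE-bla HepG2 cells were plated, rested 5 h at 37C/5% CO2, then exposed to compounds in DMSO for 16 h. Viability was read as CellTiter-Glo luminescence after 30 min at room temperature, in the same wells as the ARE screen.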
# [8] = qHTS assay for small molecule activators of the heat shock response signaling pathway - cell viability counter screen (AID 743209); further: nearly all actives have a fitted effect of over 50% in size; further: potency means the concentration at half of the fitted maximal effect
# How it was run: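 HSE-bla HeLa cells plated overnight, then exposed to Tox21 compounds (23 nL in DMSO) for 5 h at 37 C. After the bla reporter read, CellTiter-Glo was added in the same wells and luminescence read after 30 min at room temperature.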
# [9] = qHTS assay for small molecule activators of the heat shock response signaling pathway (AID 743210; active means well fitted activation curve with a large enough effect in the signal ratio in the repeat runs, with a control signal flat, not every such curve was filed as active; the % refers to the signal ratio;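 further: HeLa cells with beta-lactamase reporter driven by heat shock elements; series mostly up to about 63 µM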)
# How it was run: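 Reporter gene assay: HeLa cells stably bearing an HSE-bla construct, compound treatment 5 h at 37 C, LiveBLAzer substrate 2.5 h at RT, fluorescence intensity.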
# [10] = qHTS assay to identify small molecule agonists of the peroxisome proliferator-activated receptor delta (PPARd) signaling pathway - cell viability counter screen (AID 743211); further: nearly all actives have a fitted effect of over 55% in size; further: potency means the concentration at half of the fitted maximal effect
# How it was run: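 Luminescent ATP viability assay (CellTiter-Glo, 30 min RT) in UAS-bla HEK293H cells carrying the PPAR delta reporter construct, 3000 cells/well, after a 17 h compound treatment at 37 C.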
# [11] = target: Peroxisome proliferator-activated receptor delta (Homo sapiens) (UniProt Q03181); assay: qHTS assay to identify small molecule agonists of the peroxisome proliferator-activated receptor delta (PPARd) signaling pathway (AID 743212; calls by dose curve; further: potency means the concentration at half of the fitted maximal effect)
# Sequence of Peroxisome proliferator-activated receptor delta (Homo sapiens) (Q03181 whole entry, looked up): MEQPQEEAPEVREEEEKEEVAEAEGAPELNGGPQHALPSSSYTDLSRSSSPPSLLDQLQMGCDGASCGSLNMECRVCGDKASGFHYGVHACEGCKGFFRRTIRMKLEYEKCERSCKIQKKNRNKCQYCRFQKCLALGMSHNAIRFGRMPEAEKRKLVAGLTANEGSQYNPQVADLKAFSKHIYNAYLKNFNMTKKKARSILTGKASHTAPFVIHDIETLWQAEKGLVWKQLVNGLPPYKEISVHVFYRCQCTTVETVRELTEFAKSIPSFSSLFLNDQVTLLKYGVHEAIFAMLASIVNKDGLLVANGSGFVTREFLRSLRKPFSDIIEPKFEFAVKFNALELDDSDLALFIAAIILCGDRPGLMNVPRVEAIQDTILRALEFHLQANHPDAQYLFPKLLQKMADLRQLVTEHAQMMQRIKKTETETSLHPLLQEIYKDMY
# How it was run: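 A PPARd-bla HEK293H line with beta-lactamase under an Upstream Activator Sequence is treated with compounds at 37 C. Substrate loading for 2 h at room temperature precedes the fluorescence measurement.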
# [12] = qHTS assay to identify small molecule antagonists of the peroxisome proliferator-activated receptor delta (PPARd) signaling pathway - cell viability counter screen (AID 743213); further: nearly all actives have a fitted effect of over 50% in size; further: potency means the concentration at half of the fitted maximal effect
# How it was run: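 PPARd-bla HEK293H cells were treated with compounds plus agonist L165041 (300 nM final) for 17 h at 37 C. Viability was then read in the same wells by CellTiter-Glo luminescence after 30 min at room temperature.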
# [13] = target: Peroxisome proliferator-activated receptor delta (Homo sapiens) (UniProt Q03181); assay: qHTS assay to identify small molecule antagonists of the peroxisome proliferator-activated receptor delta (PPARd) signaling pathway (AID 743215; active means well fitted inhibition curve with a large enough effect in the signal ratio in the repeat runs, not every such curve was filed as active; the % refers to the signal ratio;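 further: cells stimulated with agonist L165041 at 300 nM final during compound exposure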; further: potency means the concentration at half of the fitted maximal effect)
# How it was run: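 PPARd-bla HEK293H cells (UAS-bla reporter) preincubated 5 h, then given compound plus 300 nM final L165041 agonist for 17 h at 37 C. Beta-lactamase activity read by LiveBLAzer B/G FRET substrate fluorescence after 2 h at room temperature.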
# [14] = target: Bile acid receptor (Homo sapiens) (UniProt Q96RI1); assay: qHTS assay to identify small molecule antagonists of the farnesoid-X-receptor (FXR) signaling pathway (AID 743217; active means well fitted inhibition curve with a large enough effect in the signal ratio in the repeat runs, not every such curve was filed as active; the % refers to the signal ratio)
# Sequence of Bile acid receptor (Homo sapiens) (Q96RI1 whole entry, looked up): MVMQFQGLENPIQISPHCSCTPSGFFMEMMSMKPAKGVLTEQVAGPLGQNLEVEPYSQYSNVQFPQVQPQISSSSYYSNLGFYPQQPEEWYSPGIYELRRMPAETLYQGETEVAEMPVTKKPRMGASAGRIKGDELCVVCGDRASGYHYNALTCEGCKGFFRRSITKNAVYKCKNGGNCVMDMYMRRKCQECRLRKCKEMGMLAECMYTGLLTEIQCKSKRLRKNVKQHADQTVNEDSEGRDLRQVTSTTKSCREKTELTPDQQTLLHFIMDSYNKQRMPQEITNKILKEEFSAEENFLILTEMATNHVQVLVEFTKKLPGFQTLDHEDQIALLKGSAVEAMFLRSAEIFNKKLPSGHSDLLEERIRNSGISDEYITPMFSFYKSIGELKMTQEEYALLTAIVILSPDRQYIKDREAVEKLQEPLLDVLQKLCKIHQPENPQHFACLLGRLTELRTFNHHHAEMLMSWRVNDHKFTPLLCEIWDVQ
# How it was run: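 FXR-UAS-bla HEK 293T cells (beta-lactamase reporter) given compound plus chenodeoxycholic acid (50 uM final), 16 h at 37C. LiveBLAzer B/G FRET substrate added for 2 h at room temperature; fluorescence read.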
# [15] = qHTS assay to identify small molecule agonists of the farnesoid-X-receptor (FXR) signaling pathway - cell viability counter screen (AID 743218); further: nearly all actives have a fitted effect of over 45% in size; further: potency means the concentration at half of the fitted maximal effect
# How it was run: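 FXR-UAS-bla HEK 293T cells exposed to compounds for 16 h at 37C. Cytotoxicity read in the same wells by CellTiter-Glo luminescence after 30 min at room temperature, following the beta-lactamase FRET read.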
# [16] = target: Bile acid receptor (Homo sapiens) (UniProt Q96RI1); assay: qHTS assay to identify small molecule agonists of the farnesoid-X-receptor (FXR) signaling pathway (AID 743220; active means well fitted activation curve with a large enough effect in the signal ratio in the repeat runs, not every such curve was filed as active; the % refers to the signal ratio)
# How it was run: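 Beta-lactamase reporter under UAS control in GeneBLAzer FXR HEK 293T cells (5000/well) measured with LiveBLAzer FRET substrate after 2 h at room temperature. Compound exposure lasted 16 h at 37C.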
# [17] = qHTS assay to identify small molecule antagonists of the farnesoid-X-receptor (FXR) signaling pathway - cell viability counter screen (AID 743221; active means well fitted cell-killing curve with a large enough effect in the repeat runs, not every such curve was filed as active; further: nearly all actives have a fitted effect of over 50% in size; further: potency means the concentration at half of the fitted maximal effect)
# How it was run: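 In GeneBLAzer FXR-UAS-bla HEK 293T cells stimulated with 50 uM chenodeoxycholic acid (final), compounds acted for 16 h at 37 C. Viability was assessed afterwards by CellTiter-Glo luminescence.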
# [18] = target: Vitamin D3 receptor (Homo sapiens) (UniProt P11473); assay: qHTS assay to identify small molecule agonists of the vitamin D receptor (VDR) signaling pathway (AID 743222; calls by dose curve; further: potency means the concentration at half of the fitted maximal effect)
# Sequence of Vitamin D3 receptor (Homo sapiens) (P11473 whole entry, looked up): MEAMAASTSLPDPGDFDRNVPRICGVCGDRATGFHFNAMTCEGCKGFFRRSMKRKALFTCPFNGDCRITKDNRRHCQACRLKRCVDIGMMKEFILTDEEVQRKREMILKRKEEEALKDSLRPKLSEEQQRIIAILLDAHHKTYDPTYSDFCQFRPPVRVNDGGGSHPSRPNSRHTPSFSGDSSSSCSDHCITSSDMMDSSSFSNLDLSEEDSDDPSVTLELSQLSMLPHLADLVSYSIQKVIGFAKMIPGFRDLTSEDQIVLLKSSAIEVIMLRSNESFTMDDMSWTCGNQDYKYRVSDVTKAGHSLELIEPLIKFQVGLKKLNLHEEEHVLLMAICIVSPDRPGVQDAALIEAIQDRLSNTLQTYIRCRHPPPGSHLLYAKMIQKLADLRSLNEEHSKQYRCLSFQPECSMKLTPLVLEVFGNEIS
# How it was run: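 VDR-bla cells plated 4 h at 37 C, then exposed to compounds for 16 h at 37 C. Beta-lactamase reporter activity measured by fluorescence after 2 h room-temperature loading with LiveBLAzer B/G FRET substrate.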
# [19] = target: Vitamin D3 receptor (Homo sapiens) (UniProt P11473); assay: qHTS assay to identify small molecule antagonists of the vitamin D receptor (VDR) signaling pathway (AID 743223; active means well fitted inhibition curve with a large enough effect in the signal ratio in the repeat runs, not every such curve was filed as active; the % refers to the signal ratio; further: potency means the concentration at half of the fitted maximal effect)
# How it was run: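 Agonist 1alpha,25-dihydroxyvitamin D3 (3 nM in well) was added with each compound to VDR-bla cells preincubated 4 h. Cells stood 16 h at 37C, then FRET substrate 2 h at room temperature; fluorescence intensity recorded.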
# [20] = qHTS assay to identify small molecule agonists of the vitamin D receptor (VDR) signaling pathway - cell viability counter screen (AID 743224); further: nearly all actives have a fitted effect of over 50% in size; further: potency means the concentration at half of the fitted maximal effect
# How it was run: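 VDR-bla cells, 4 h after plating, exposed to compounds for 16 h at 37C; viability then read in the same wells as CellTiter-Glo luminescence after 30 min at room temperature, following the bla FRET read.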
SMILES,Potency [1],Potency [2],Potency [3],Potency [4],Potency [5],Potency [6],Potency [7],Potency [8],outcome [9],Potency [10],Potency [11],Potency [12],Potency [13],Potency [14],Potency [15],outcome [16],Potency [17],Potency [18],Potency [19],Potency [20]
CN(C)CCOC(C)(c1ccccc1)c1ccccn1 (stereo not drawn),inactive,inactive,inactive,inactive,inactive,inactive,inactive,inactive,inactive,inactive,inactive,inactive,inactive,inactive,inactive,inactive,inactive,inactive,inactive,inactive
O=S1(=O)OC(c2ccc(O)cc2)(c2ccc(O)cc2)c2ccccc21,inactive,24.3 µM (active),inactive,inactive,inactive,inactive,inactive,inactive,inactive,inactive,inactive,inactive,inactive,–,inactive,–,inactive,inactive,inactive,inactive
Cn1c(=O)c2c(ncn2C)n(C)c1=O,inactive,inactive and 69.4 µM (active),–,–,inactive,inactive,inactive,inactive,inactive,inactive,–,inactive,–,–,inactive,–,inactive,–,–,inactive
CCN(CC)C(=O)c1cccc(C)c1,inactive and 60.5 µM (active),inactive,inactive,–,inactive,inactive,inactive,inactive,inactive,inactive,inactive,inactive,–,inactive,inactive,inactive,inactive,inactive,inactive,inactive
Nc1ccc(S(N)(=O)=O)cc1,inactive,inactive,–,–,inactive,inactive,inactive,inactive,inactive,inactive,–,inactive,–,–,inactive,–,inactive,–,–,inactive
C=CCc1ccc(O)c(OC)c1,inactive,inactive,inactive,–,inactive,inactive,inactive,inactive,inactive,inactive,inactive,inactive,–,–,inactive,–,inactive,–,–,inactive
COc1ccc(CN(CCN(C)C)c2ccccn2)cc1,inactive,inactive,–,–,inactive,inactive,inactive,inactive,inactive,inactive,inactive,inactive,–,–,inactive,–,inactive,–,–,inactive
COc1ccc2c(c1)c(CC(=O)O)c(C)n2C(=O)c1ccc(Cl)cc1,inactive,inactive,–,–,inactive,inactive,inactive,inactive,inactive,inactive,–,inactive,–,–,inactive,–,inactive,–,–,inactive
O=C(O)c1ccccc1,inactive,inactive,inactive,inactive,inactive,inactive,inactive,inactive,–,inactive,–,inactive,–,–,inactive,–,inactive,inactive,inactive,inactive
O=C1c2c(O)cccc2Cc2cccc(O)c21,inactive,inactive,inactive,–,inactive,–,inactive,inactive,inactive,inactive,inactive,inactive,–,inactive,inactive,inactive,inactive,–,–,inactive
CCCC[P+](CCCC)(CCCC)CCCC,inactive,inactive,–,–,inactive,inactive,inactive,inactive,inactive,inactive,–,inactive,–,inactive,inactive,inactive,inactive,inactive,inactive,inactive
CC(O)(P(=O)(O)O)P(=O)(O)O,inactive and 15.4 µM (active),inactive,inactive,inactive,inactive,inactive,inactive,inactive,–,inactive,–,inactive,–,–,inactive,–,inactive,–,–,inactive
Cc1c(C(=O)O)c(O)cc2c1C(=O)c1c(O)c([C@@H]3O[C@H](CO)[C@@H](O)[C@H](O)[C@H]3O)c(O)c(O)c1C2=O,inactive,26.6 µM (active) and 21.7 µM (active),inactive,inactive,inactive,–,inactive,inactive,–,inactive,inactive,inactive,inactive,inactive,inactive,inactive,inactive,inactive,inactive,inactive
O=CC(=O)c1ccccc1,inactive,inactive,inactive,–,inactive,inactive,inactive,–,–,inactive,inactive,inactive,inactive,–,inactive,–,inactive,–,–,inactive
Cc1cc(=O)oc2cc(O)ccc12,inactive,inactive,49 µM (active),–,inactive,–,inactive,inactive,–,inactive,43.6 µM (active) and 26.6 µM (active),inactive,–,–,inactive,–,inactive,21.1 µM (active),–,inactive
C1CCC(C(CC2CCCCN2)C2CCCCC2)CC1 (stereo not drawn),inactive,18.8 µM (active),–,inactive,33.5 µM (active),–,29.8 µM (active),33.5 µM (active),–,26.6 µM (active),–,–,–,–,23.7 µM (active),–,–,inactive,21.3 µM (active),–
CN(C)C(=S)SC(=S)N(C)C,inactive,1.57 µM (active) and 1.09 µM (active),–,inactive,inactive,–,–,–,–,710 nM (active) and 389 nM (active) and 1.33 µM (active),–,3.99 µM (active) and 549 nM (active) and 944 nM (active),0.596 µM (active),–,502 nM (active) and 2.45 µM (active) and 1.68 µM (active),–,564 nM (active) and 1.68 µM (active),–,27.5 µM (active),1.26 µM (active) and 692 nM (active) and 1.06 µM (active)
